In the supplement of paper PMC11417369:
± gives the standard deviation of the averaged measurements. Over roughly 25,000 sequences, “ln(normalized median fluorescence intensity)” has its median near 10; the highest 2% begin near 12. This excerpt belongs to a sample that is enriched for the highest values.

Test system: PfAP2-G AP2 domain (GST-tagged)
Assay: gcPBM binding intensity (ln(normalized median fluorescence intensity)); higher = stronger DNA binding
Summary of the method: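 Using an Agilent 4 × 180k array, primer-extended double-stranded 36-bp intergenic genomic probes and negative controls were exposed for 1 h to GST-fused P. falciparum DNA-binding domains expressed in E. coli. Binding was carried out in 1× PBS with 1% milk, 0.2 mg/ml BSA, 0.5% salmon testes DNA and 0.03% Triton X-100, and protein was detected with Alexa488 anti-GST antibody and a 488 nm scan. Binding intensity is the highest Masliner-normalised natural-log median intensity across replicate spots of either probe orientation.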

| Sequence | gcPBM binding intensity (ln) |
| --- | --- |
| AAAAGAAAAGAGAGGAGTACAAAATATAATTATCTA [XGTACX_site5172] | 11.3 ± 0.76 |
| TAAAAATGATCAAAGGGTACAGTATTAATTAAAAAA [XGTACX_site1079] | 11.3 ± 0.93 |
| AGTTTTATATTTCTGAGTACTTATGAATCTAGCTCG [XGTACX_site4330] | 11.2 ± 0.72 |
| CATATAATAAATAATACACACATATTGGAAATATAT [CACACA_site3212] | 9.98 ± 0.057 |
| AATATAAATAAAAACACACACACACCCATATATATA [CACACA_site2267] | 10.1 ± 0.32 |
| AAGGAAATATAATATACACACATAAGTGTACTTATA [CACACA_site4030] | 11.6 ± 1.1 |
| ATTTTTTTTTTTATTTTCTTTGAGATTATCTTAATT [CACACA_negctrl_site1209] | 9.78 ± 0.14 |
| CATATTTTCTTGTGTACACATTTATTTTATACTATA [CACACA_site6032] | 11.7 ± 0.97 |
| ATATGATTAATTAAGTGTACGTATTTATAATTATAA [XGTACX_site5783] | 11.7 ± 1 |
| GTTATTCTTAATTTTTGTACACATTTTTATATTATT [XGTACX_site7227] | 11.4 ± 0.7 |
| ATATAAGATTTAAGAAGTACAATTATACAGTAGATC [XGTACX_site7501] | 11.4 ± 0.88 |
| TATATAATATATTTATGTACGTATTTAAAAATTTAT [XGTACX_site160] | 11.6 ± 0.98 |
| AAAATTAAAAAGAACACACAAATATATCTATAATAA [CACACA_site7660] | 9.81 ± 0.26 |
| TATGTATAAAAATAATGTACAAAATATATTATATGT [XGTACX_site2794] | 10.9 ± 0.4 |
| AATTATTAAATATGTACACACGTACATTTTATAAAT [CACACA_site5341] | 11.6 ± 1 |
| TTTATTTTGATTTAATGTACAAATAGTAAAACAAAA [XGTACX_site4789] | 10.9 ± 0.49 |
| AAATGTGTTAATGTGCGTACACATATATATAATATT [XGTACX_site2792] | 11.7 ± 1.1 |
| TATATCTGTTTATATTGTACACATATATATATATAT [XGTACX_site714] | 11.4 ± 0.93 |
| ATTTTTTTTTTTTATAGTGGATCCACATTTGCCATT [CACACA_negctrl_site1284] | 10.3 ± 0.36 |

| Sequence | gcPBM binding intensity (ln) |
| --- | --- |
| CGCAACGTGAAAATACGTACACATACATTTTTATAT [XGTACX_site330] | 11.7 ± 0.85 |
| TGACTTTGTTGAATTTGTCCTCTTAACTCATAATAT [GTGCAC_negctrl_site217] | 10.6 ± 0.48 |
| TACGTATTTTAATATTTACACACTTATTTTTTATAT [CACACA_site7924] | 10.2 ± 0.13 |
| TATATATATATATATACACACATTTTTAATGATAAA [CACACA_site2695] | 10.1 ± 0.37 |
| AAAATTATTAAATATGTACACACGTACATTTTATAA [CACACA_site8750] | 11.6 ± 0.88 |
| AAAAAAAAAAAATGAGCACACATAAATAAAAACAAA [CACACA_site8447] | 10.2 ± 0.12 |
| AGAAATTAATCGAAGTGTACATATAAACATACATAT [XGTACX_site5518] | 11.3 ± 0.69 |
| TGGTGATATACGAAATGTACGCAAATCACAAAATAA [XGTACX_site8836] | 11.5 ± 0.98 |
| TCTTATTATAAAAGGAGTACATCAATTAGATGTTCC [XGTACX_site8465] | 11.6 ± 1 |
| TCCTAATGCTACCACACACACAAAAACAAATAATAA [CACACA_site2610] | 10.5 ± 0.57 |
| AAAAAAAAAATTGAAAGTACACAAATGGGGTATTAT [XGTACX_site3960] | 11.5 ± 0.87 |
| ATAATACAATTTATAACACACACACTATAATACATA [CACACA_site8338] | 10.025 ± 0.007 |
| AAATAAATAAATAGACGTACAAAAATATTATACATT [XGTACX_site6776] | 11.2 ± 0.8 |
| AGATATTTTTCTTAAGTACACACTAATTAGAAACTA [CACACA_site7897] | 11.3 ± 0.93 |
| TCATTTTAAGGAAAAAGTACAAAATAATATGTTCCT [XGTACX_site1903] | 11 ± 0.65 |
| CCCTCAACGAATTTGAGTACACATTTTAAATGATAT [XGTACX_site7763] | 11.7 ± 1.1 |
| CATACATTTAAAAAGTGTACGTATATGAAAAAAGGA [XGTACX_site6512] | 11.7 ± 1.1 |
| TAATATTTATAAAATAGTACACAGAAAAAGCATTTT [XGTACX_site8948] | 11.4 ± 0.88 |
| TATAATATATTTTAATGTACGTACATCCCGATTAAT [XGTACX_site7651] | 11.7 ± 0.86 |

| Sequence | gcPBM binding intensity (ln) |
| --- | --- |
| TATTCAAAGAAAAACTGTACGTGTAGCAAACGTCAT [XGTACX_site7713] | 11.5 ± 0.83 |
| AATATGTAATAGTGTACACATATATCTGTATTTATG [CACACA_site4252] | 11.6 ± 0.91 |
| TTTTAATGATATATGAGTACACATTGTTTTTTATAA [XGTACX_site1072] | 11.6 ± 1 |
| ATTTAAGGGGTGTATGCACACGACTATTCCGTATGA [CACACA_site4738] | 10.23 ± 0.092 |
| TTATATTTTATTATGTGTACGTATATAATATAATAT [XGTACX_site6230] | 11.6 ± 0.97 |
| TATATATATTATATATGTACATATATTTTTTTTTTT [XGTACX_site127] | 11.2 ± 0.81 |
| ATTTGGCATAAACACACACACACACCCACCCACATA [CACACA_site8096] | 10.6 ± 0.38 |
| TATGTATGCCTGTTTTGTACTTAAGAAAATGTTGCT [XGTACX_site8443] | 11 ± 0.57 |
| TGTACAAATATGTACACACACACATATATATATATA [CACACA_site584] | 11.4 ± 0.91 |
| TTCTTATTTTATATTTCACACATTTTTACTATACTT [CACACA_site5817] | 10.08 ± 0.071 |
| TATATTAACAAAATGGTGCAATAATTTCTATATTAT [GTGCAC_site9857] | 10.1 ± 0.22 |
| TAAAATGAAGGAATATGTACATAAATAAACATATAT [XGTACX_site6266] | 11.2 ± 0.63 |
| TGTCTTTAAATTTCTCAACACACAGTTATAAAAAAT [CACACA_site8930] | 9.94 ± 0.099 |
| TAACACCAAACTAAATGTACACACATACATAAATAT [XGTACX_site2201] | 11.2 ± 0.79 |
| TTTATTATTATATTATTTTAATTTTTCTTTAGTACA [GTGCAC_negctrl_site392] | 10.29 ± 0.099 |
| TTTTTTTTTTTTGTGCGTACATACCATTTTAATAAT [XGTACX_site2760] | 11.6 ± 0.92 |
| ATAGAATAATATTGTAGTACTAAAAATATTCATTTT [XGTACX_site6447] | 11.4 ± 0.92 |
| ATATTTTCTAATCAATGTACTTATTCTACACATTAA [XGTACX_site5774] | 11.3 ± 0.92 |
